Bioassay records: PubChem BioAssay, National Center for Advancing Translational Sciences (NCATS)
An excerpt weighted towards active compounds, which were near 19% of everything screened.
TDP1 cell noCPT – qHTS for Inhibitors of human tyrosyl-DNA phosphodiesterase 1 (TDP1): qHTS in cells in absence of CPT. Potency, µM (doses to about 46.2 µM), without a hit: at the top dose activity change, negative = growth inhibition, usual class: inhibitors. DT40 Tdp1-/- hTDP1 cells, no CPT, ATP luminescence, 48 h. 420,000 compounds, 15% hits; further: potency means the concentration at half of the fitted maximal effect; on the % scale 0 is the no-effect control and ±100 the full control effect; nearly all actives have a fitted effect of over 55% in size
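No-CPT arm: Tdp1-/-;hTDP1 DT40 cells (400/well) plus compounds, incubated ≥48 hr at 37 °C. Readout CellTiter-Glo luminescence.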
IL1B secr inh – blocks inflammasome-driven IL-1 beta release | THP-1 LPS/ATP IL-1B secretion, AlphaLISA, 16 h; hits give low values | activity change, % at 57.5 µM | 360,000 compounds, 4.7% hits | AID 743279; in the data active means activity change below about -50%; inconclusive means mostly about -30% to -49%; further: on the % scale 0 is the no-effect control and ±100 the full control effect
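THP-1 cells pretreated 1 hr with compounds (up to 57.5 uM final), then stimulated with LPS (250 ng/mL final) plus ATP (1.25 mM final); secreted IL-1B measured by AlphaLISA after 16 hr, decreased signal indicating inhibition.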
SW480 rereplic – induces DNA re-replication in SW480 colon adenocarcinoma cells | SW480 DNA re-replication, Hoechst DNA content imaging, 48 h | 340,000 compounds, 1.8% hits | Potency, µM (series often up to 46.1 µM), for inactives: top-dose re-replication activation, hits mostly activators; further: potency means the concentration at half of the fitted maximal effect; % of control where 0% means no effect; nearly all actives have a fitted effect of over 55% in size
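SW480 cells exposed to compounds for 48 hr at 37 C, 5% CO2, then Hoechst-stained 40 min. Nuclear DNA content imaged by fluorescence scanning (405 nm excitation, 500-530 nm emission); re-replication scored as increased high-intensity nuclei.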
Chronic BCR inh – blocks chronic active B-cell receptor signaling | ABC-DLBCL IkBa-CBG/CBR reporter, luminescence ratio, 4 h | Potency, µM (highest dose often 46.1 µM), for the others: at the highest dose activity change, negative = inhibition, hits mostly inhibitors | 340,000 compounds, 0.05% hits | AID 493014; active means well fitted inhibition curve with a large enough effect in the signal ratio, with a control signal flat, not every such curve was filed as active; inconclusive means small, poorly fitted or top-dose-only effect, or effect the other way, or a change in a side signal; the % refers to the signal ratio;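 further: potency means the concentration at half of the fitted maximal effect; plate controls were basal doxycycline-induced cells for no effect and cells given 10 µM MG132 for full effect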
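Compounds up to 46 uM were incubated four hours with TMD8 cells whose green CBG68 luciferase is fused to IkappaBalpha; red CBR luminescence normalised the signal, and concentration-effect curves were fitted to fusion, red and ratio data.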
MCF10A rereplic – inducers of DNA re-replication in MCF 10A breast cells | MCF 10A DNA re-replication, Hoechst nuclear intensity, 48 h | AID 624296 | Potency, µM (series often up to 46.1 µM), for inactives: at the highest dose activity, positive = re-replication, hits mostly activators | 350,000 compounds, 2.9% hits; further: potency means the concentration at half of the fitted maximal effect; % of control where 0% means no effect; nearly all actives have a fitted effect of over 50% in size
TDP1 cell CPT – growth inhibition of DT40 Tdp1-/-;hTDP1 cells with camptothecin (screen for TDP1 inhibitors) | Potency, µM (series often up to 46.2 µM), without a hit: at the highest dose activity change, negative = growth inhibition, actives largely listed as inhibitors | chicken DT40 Tdp1-/-;hTDP1 cells + 20 nM CPT, ATP luminescence, 48 h | 420,000 compounds, 12% hits | AID 686979; further: potency means the concentration at half of the fitted maximal effect; on the % scale 0 is the no-effect control and ±100 the full control effect; nearly all actives have a fitted effect of over 55% in size
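Chicken DT40 Tdp1-/- cells complemented with human TDP1, 400 cells/well, exposed to compounds plus 20 nM camptothecin for at least 48 h at 37 C; viability read as ATP content by CellTiter-Glo luminescence.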
Numbers without * were called inactive; u = inconclusive; x = no result given; [ ] = dose if it differs, or a comment. Unless noted, the call rests on the fitted dose curve; in most records, active means well fitted curve in the direction sought with a large enough effect; inconclusive means small, poorly fitted or top-dose-only effect, or another doubt; inactive means no such curve, though single readings can be large; an effect the other way counts as inactive or inconclusive.

SMILES	TDP1 cell noCPT	IL1B secr inh	SW480 rereplic	Chronic BCR inh	MCF10A rereplic	TDP1 cell CPT
CCCCn1c(N)c(N(CC(C)C)C(=O)c2cnccn2)c(=O)[nH]c1=O	-2%	4	18µM*	-14%	-3%	-3%
CCC/C=C/c1ccc(CN2C(CC(C)C)C(=O)N(Cc3cn(Cc4ccco4)nn3)CCS2(=O)=O)cc1 (configuration not stated)	u	-62*	x	x	x	u
O=C(N[C@H]1/C=C\[C@@H](O)CCCC1)OCc1ccccc1	-3%	-14	-60%	u	-2%	4%
Cc1ccc(C(C(=O)NC2CCCC2)N(C(=O)Cc2cccs2)c2cccc(C)c2C)o1 (configuration not stated)	16µM*	10	u	2%	u	21µM*
COc1ccc(CCNC(=O)Cc2c(Cl)cccc2Cl)cc1	-10%	-1	u	-2%	2%[9.22 µM]	2%
COc1cccc(C(=O)NCC(c2cccnc2)N2CCN(c3ccccc3OC)CC2)c1 (configuration not stated)	23µM*	33	-3%	16%	11%	21µM*
Cc1ccc(NC(=O)C(C)n2nnc3sc4c(c3c2=O)CCCC4)cc1Cl (configuration not stated)	15µM*	x	x	x	x	u
Cc1ccc2[nH]c(O)c(N=Nc3ccccc3[N+](=O)[O-])c2c1	5.8µM*	21	-3%	x	-4%	8.2µM*
O=C(Nc1cccnc1)c1ccc(COc2cc(Cl)ccc2Cl)o1	18µM*	-2	4%	-18%	u	u
CCCN(CCC)CCCNC(=O)Cn1cnc2sc(C)c(S(=O)(=O)N3CCOCC3)c2c1=O	-11%	-7	-3%	13%	3%	11%
COc1cc2c(cc1OC)C(c1cc(-c3cc(Cl)ccc3Cl)oc1C)=NCC2	1µM*	x	x	x	x	1.3µM*
Cc1ccc(-n2nc3c(=O)n(C(C)C(=O)NCc4ccc(OC(C)C)cc4)nc(C)c3c2C)cc1 (configuration not stated)	13µM*	x	x	x	x	16µM*
CCOC(=O)N1CCC(N2CCCC(C(=O)c3cc(C)c(OC)c(C)c3)C2)CC1 (configuration not stated)	-27%	-11	0%	-14%	6%	-20%
Cn1c(=O)cc(OCCCC(=O)Nc2ccc(F)cc2)c2ccccc21	15µM*	x	x	x	x	13µM*
CCOc1ccc(N=C2Sc3nc4ccc(C)cc4cc3CN2CCOC)cc1	u	-10	-102%[1.84 µM]	10%	14%	u
Cc1ccn2c(NC(=O)c3ccccc3)c(-c3cccs3)nc2c1	-7%	-1	2%	0%	-2%	-32%
CCc1ccc(OCC(=O)Nc2ccc3c(c2)c2ccccc2n3CC)cc1	-27%	x	x	x	x	u
O=C1NC(=Nc2ccccc2)S/C1=C\c1ccccc1	u	34	5%	u	8%	u
O=C1CC(N2CCCCCC2)C(=O)N1c1ccc(F)cc1 (configuration not stated)	-96%	-18	u	3%	13µM*	-90%
Cc1c(C(=O)Nc2cccc(C(F)(F)F)c2)oc2ccc(S(=O)(=O)N3CCC4(CC3)OCCO4)cc12	9.2µM*	x	x	-2%	x	15µM*
COc1ccc(CC(=O)NCc2ccc3c(c2)cc(C)n3C)cc1OC	15µM*	-2	0%	6%	1%	-27%
CC(C)COc1ccc(C(=O)Nc2ccc([N+](=O)[O-])cc2)cc1	-22%	0	-10%	-2%	4%	-23%
COc1ccc(-c2nc(-c3ccccc3)c(-c3cccs3)[nH]2)cc1OC	15µM*	u	10%	u	-8%	18µM*
CCOC(=O)c1nc(C)sc1-c1ccnn1S(=O)(=O)c1cccc(Cl)c1	-23%	x	-52%	u	u	-5%
Cc1ccccc1CNC1CCCCC1	-15%	90	30%	2%	1%	-3%
SMILES	TDP1 cell noCPT	IL1B secr inh	SW480 rereplic	Chronic BCR inh	MCF10A rereplic	TDP1 cell CPT
Cc1ccc(NC(=O)N2CCc3c(sc4c3CCCC4)C2c2ccccc2)cc1F (configuration not stated)	15µM*	x	x	x	x	u
Cc1[nH]nc2ncc(C(=O)c3ccccc3O)cc12	u	-51*	20%	1%	15%	10µM*
COc1ccc(NC(=O)c2sc3nc4c(cc3c2N)CN(Cc2ccccc2)CC4)cc1	2%	x	x	x	x	3%
CS(=O)(=O)CC(=O)Nc1ccc2nc3n(c(=O)c2c1)CCCCC3	-16%	1	-70%	4%	1%	-10%
COc1ccc(CCNC(=S)Nc2cc(C)cc(C)c2)cc1	23µM*	-10	2%	12%	-6%	u
C=CCN(CC=C)C(=O)c1ccc(OC2CCN(S(=O)(=O)N(C)C)CC2)cc1	u	14	-3%	u	-2%	3%
CCc1ccccc1OCC(=O)Nc1cccc(S(=O)(=O)NC2=NCCCCC2)c1	u	u	u	-17%	-1%	18µM*
COc1ccc(C2CCc3cc4c(cc3C2=NOC(C)=O)OCO4)cc1OC (configuration not stated)	15µM*	0	x	x	x	21µM*
O=C(NC1CCCC1)c1nc(-c2ccco2)oc1-c1ccccc1	u	-4	x	x	x	u
CCOc1ccc(CNc2cc(C)nc3nc(-c4cccc(C)c4)nn23)cc1OC	18µM*	x	x	x	x	u
CCOC(=O)c1ccc(NC(=O)c2oc3c(c2C)-c2nn(Cc4ccccc4Cl)cc2CC3)cc1	21µM*	x	x	x	x	21µM*
CC(C)Oc1ccc(CNC(=O)CCCn2c(=O)c3cccn3c3ccccc32)cc1	23µM*	x	x	x	x	16µM*
Cc1cc(/C=N/Nc2nc(N3CCOCC3)nc(N3CCOCC3)n2)c(C)n1-c1ccccc1	u	-1	0%	u	14%	-26%
COc1ccc(-c2cc(C(=O)Nc3cccc(O)c3)on2)cc1OC	-12%	x	x	x	x	-3%
O=C(Nc1nnc(C(F)(F)F)s1)c1ccc(Br)s1	15µM*	-55*	2%	u	19%	13µM*
COC(=O)c1ccc(CN(c2ccccn2)S(=O)(=O)c2ccccc2)cc1	u	20	-3%	-4%	17%	-22%
CCn1ccnc1CN(C)Cc1cn(C)nc1-c1ccccc1F	0%	-5	1%	-4%	2%	29%
